Bioassay records deposited in PubChem BioAssay by Broad Institute.
Only some compounds are listed: those with a hit (about 2.3% of all), similar ones and a draw of the others.
YB-1 expression = YB-1 expression inhibition; U2OS, qRT-PCR YB-1 vs CDIP delta delta Cp, 16 h; active compounds read high; zero = DMSO, each unit about twofold; delta delta Cp (YB-1 minus CDIP) (concentration not given with the values); 30,000 compounds, 0.37% hits; AID 434959;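 active means delta delta Cp rounded down to an integer at or above 3, about 3 SD of DMSO wells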;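 further: higher means less YB-1 transcript or more CDIP transcript relative to DMSO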
U2OS ROS induce = raises reactive oxygen species in U2OS cancer cells; U2OS ROS induction, H2DCF-DA fluorescence; ROS induction (% of piperlongumine), % at 10 µM; 46,000 compounds, 2% hits; AID 624156; in the data active means ROS induction above about 79%, passing the limit was not always enough; inconclusive means no clear call, values can overlap the other calls
Large screens that a line does not name were inactive.

O=C1CC(N2C(=O)C3CC=CCC3C2=O)C2COC1O2 (configuration not stated)	U2OS ROS induce 91.2 (no result: YB-1 expression)
CC(C)NC(=O)N(C)C[C@H]1Oc2ccc(N(C)C)cc2CC(=O)N([C@@H](C)CO)C[C@@H]1C	none
COc1ccc(C2=NN(C(=O)c3cccs3)C(c3cc4ccccc4nc3Cl)C2)cc1 (configuration not stated)	none (no result: YB-1 expression)
C[C@H](CO)N1C[C@H](C)[C@@H](CN(C)Cc2ccc3c(c2)OCO3)Oc2ccc(NC(=O)Cc3cn(C)c4ccccc34)cc2C1=O	U2OS ROS induce 117
Cc1nnc(NC(=O)CSc2nnc(Cc3cccn3C)n2-c2ccc(F)cc2)s1	none (no result: YB-1 expression)
COC(=O)c1ccc(-c2ccco2)n1Cc1nc(-c2ccccc2F)oc1C	none (no result: YB-1 expression)
CC(C)c1ccc(-c2csc3ncn(N)c(=O)c23)cc1	none (no result: YB-1 expression)
CC(=O)O[C@@H]1[C@@H](O)[C@H](C)O[C@@H](O[C@H]2[C@@H]3C=CO[C@@H](O[C@@H]4O[C@H](CO)[C@@H](O)[C@H](O)[C@H]4O)[C@@H]3[C@@]3(CO)O[C@@H]23)[C@@H]1OC(=O)/C=C/c1ccc(O)cc1	none
COc1ccc(CN(C)C[C@@H]2Oc3ccc(NC(=O)NC4CCCCC4)cc3CC(=O)N([C@@H](C)CO)C[C@@H]2C)cc1	none
COc1cc(-c2cc(=O)c3c(O)c(OC)c(OC)c(OC)c3o2)cc(OC)c1OC	U2OS ROS induce 99
COc1ccc(CCNC(=O)COc2ccc3c(=O)c(-c4ccccc4)coc3c2)cc1OC	none (no result: YB-1 expression)
C[C@@H]1CCCCO[C@H](CN(C)C(=O)CCCN(C)C)[C@@H](C)CN([C@H](C)CO)C(=O)c2cc(NS(=O)(=O)c3ccccc3)ccc2O1	YB-1 expression 4.89
CCOC(=O)c1nn(-c2ccccc2)c(C#N)c1NC(=O)c1nn(CC)cc1Br	U2OS ROS induce 166.0
O=C(CC1CCCCC1)Nc1ccc2nc3n(c(=O)c2c1)CCCCC3	none (no result: YB-1 expression)
Cc1cccc(Cn2c(SCc3ccc(C(=O)NCCN4CCCC4)cc3)nc3ccncc32)c1	none (no result: YB-1 expression)
COc1ccc(CN(C)C[C@@H]2Oc3ccc(NC(=O)NC4CCCCC4)cc3CC(=O)N([C@H](C)CO)C[C@H]2C)cc1	YB-1 expression 6.7
COC1=CC(=O)OC1C(O)C(O)C(OC(C)=O)c1ccccc1 (configuration not stated)	none
COc1ccc(CNc2cc(-c3nn4c(C)nnc4s3)ccc2C)cc1OC	none (no result: YB-1 expression)
N#Cc1nc(-c2ccccc2F)oc1NCC1CCCO1 (configuration not stated)	none (no result: YB-1 expression)
C[C@H](CO)N1C[C@H](C)[C@H](CN(C)Cc2ccc(-c3ccccc3)cc2)Oc2c(NC(=O)c3ccncc3)cccc2C1=O	none
COc1ccc(NC(=O)N(C)C[C@H]2Oc3ccc(NC(=O)NC4CCCCC4)cc3CC(=O)N([C@H](C)CO)C[C@H]2C)cc1	U2OS ROS induce 83
C=CCn1c2ccccc2c2nnc(SCC(=O)c3ccc(Cl)cc3)nc21	none (no result: YB-1 expression)
CSc1ccc(-c2cccs2)nn1	none (no result: YB-1 expression)
Cc1ccc(-n2nc(C)c3c(C)c(CCC(=O)NCc4cccs4)c(C)nc32)cc1	none (no result: YB-1 expression)
Cc1ccc(N2C(=S)NC3c4cc(Cl)ccc4OC2(C)C3C(=O)Nc2ccc(C)cc2C)cc1 (configuration not stated)	none (no result: YB-1 expression)
COc1ccc(C(CC(=O)NCc2ccc(C)cc2)N2Cc3ccccc3C2=O)cc1OC (configuration not stated)	none (no result: YB-1 expression)
Cc1noc(C)c1NC(=O)N(C)C[C@H]1Oc2ccc(NC(=O)NC3CCCCC3)cc2CC(=O)N([C@@H](C)CO)C[C@@H]1C	U2OS ROS induce 104
Cc1noc(C)c1NC(=O)N(C)C[C@@H]1Oc2ccc(NC(=O)NC3CCCCC3)cc2CC(=O)N([C@H](C)CO)C[C@H]1C	none
CCOC(=O)CSc1nc(Nc2ccccc2)c2cnc(N3CCOCC3)nc2n1	U2OS ROS induce 149.6
O=C(Cn1c(-c2cccs2)cc2ccccc21)N1CCCCC1	none (no result: YB-1 expression)
COc1cc(/C=N/NC(=O)CCCCCC(=O)O)c([N+](=O)[O-])cc1OC	none
Cc1ccccc1NC(=O)C1CC(O)CN1C(=O)OCc1ccccc1 (configuration not stated)	none (no result: YB-1 expression)
C[C@@H]1CCCCO[C@H](CN(C)S(=O)(=O)c2ccccc2)[C@@H](C)CN([C@H](C)CO)C(=O)c2cc(NC(=O)c3ccncc3)ccc2O1	none
COC(=O)C1(Cc2ccc(O)c(CC=C(C)C)c2)OC(=O)C(OC)=C1c1ccc(O)c(O)c1 (configuration not stated)	none
CC(C)Sc1ccc2nnc(-c3ccccn3)n2n1	none (no result: YB-1 expression)
Cc1ccc(S(=O)(=O)/C=C/C#N)cc1	U2OS ROS induce 143
COc1ccc(OCc2nnc3n2N=C(c2ccc(OC)c(OC)c2)C(c2ccccc2)S3)cc1 (configuration not stated)	U2OS ROS induce 99 (no result: YB-1 expression)
O=C(CC(C(=O)N1CCc2ccccc21)C(=O)N1CCc2ccccc21)c1ccccc1	none
COC(/C=C/C(OC(C)=O)C(C)OC(C)=O)C(O)C1CC=CC(=O)O1 (configuration not stated)	U2OS ROS induce 105
CC(C)CCNC(=O)Cc1ccc(-n2c(=S)[nH]c3ccccc3c2=O)cc1	none (no result: YB-1 expression)
CCOC(=O)c1c(NC(=O)c2nn(CC)cc2Br)c(C#N)nn1-c1ccccc1	U2OS ROS induce 125.1 (no result: YB-1 expression)
CC(C)NC(=O)N(C)C[C@@H]1Oc2c(NC(=O)Nc3ccc(F)cc3)cccc2C(=O)N([C@H](C)CO)C[C@H]1C	none
COc1ccc2ncc(S(=O)(=O)c3ccccc3)c(N3CCC(C(N)=O)CC3)c2c1	none (no result: YB-1 expression)
COC(=O)C1=C(O)/C(=C/c2ccc(O)cc2)SC1=Nc1ccccc1	U2OS ROS induce 164 (no result: YB-1 expression)
Cc1c(Br)c([N+](=O)[O-])nn1C(C)C(=O)NCc1ccco1 (configuration not stated)	none (no result: YB-1 expression)
COc1ccc(Br)cc1CNC(=O)c1cc(-c2ccccc2)n(C)c1C	none (no result: YB-1 expression)
O=C(Cn1c(-c2cccs2)cc2ccccc21)NC1CCCCC1	U2OS ROS induce 115.1 (no result: YB-1 expression)
CC(C)CCNC(=O)c1cc(-c2ccccn2)nc2ccccc12	none (no result: YB-1 expression)
COc1ccc(NC(=S)NC2CC(C)(C)NC(C)(C)C2)cc1	none (no result: YB-1 expression)
CCOC(=O)c1ccc(Nc2nnc(CSc3nc(C)cc(C)n3)s2)cc1	none (no result: YB-1 expression)
CCSc1nc(SCC)c2c3c([nH]c2n1)CCCC3	none (no result: YB-1 expression)
O=C(c1cc2ccccc2c(=O)o1)N1CCN(C(c2ccccc2)c2ccccc2)CC1	none (no result: YB-1 expression)
COC(=O)c1cccc2oc3cc(CO)cc(O)c3c(=O)c12	none
Cc1cc(C(=O)Nc2cccc3c2O[C@@H](CN(C)Cc2ccc(-c4ccccc4)cc2)[C@H](C)CN([C@@H](C)CO)C3=O)n(C)n1	U2OS ROS induce inconclusive
C[C@H](CO)N1C[C@H](C)[C@@H](CN(C)Cc2ccc(-c3ccccc3)cc2)Oc2ccc(NC(=O)Cc3cn(C)c4ccccc34)cc2C1=O	U2OS ROS induce 199
CCOC(=O)CNc1nnc(-c2ccccc2)c(-c2ccccc2)c1C#N	none (no result: YB-1 expression)
C[C@H](CO)N1C[C@H](C)[C@H](CN(C)C(=O)Nc2ccccc2)Oc2c(NC(=O)Nc3ccc(F)cc3)cccc2C1=O	YB-1 expression 3.05
CCCNC(=O)Cn1ncn2c(cc3sc(CC)cc32)c1=O	none (no result: YB-1 expression)
CCOC(=O)N1CCN(C(=O)CNC(=S)N(Cc2cccs2)C2CCCCC2)CC1	none (no result: YB-1 expression)
CCN(CC)C(=O)COc1ccc2ccccc2c1Br	none (no result: YB-1 expression)
